The campaign covered roughly 4,800 compounds. About 410 (8.5%) showed an effect of 50% or more. The entries come from a sample that favours strong results as a whole.
What follows are molecules tested on Plasmodium falciparum (assay: Confirmatory screen in NF54 pLDH assay, in single point, at 2uM, 72h). Details: timepoint 72 hour.
Format: functional, Erythrocyte
COc1cccc(S(=O)(=O)N2CCC(OCCOCc3ccccc3)CC2)c1 was tested, and the “% Inhibition” value was 10%. In the case of C[C@H]1Cc2cc(C(=O)NCc3nc(C(F)(F)F)n[nH]3)ccc2O1, the “% Inhibition” value is reported as 10%. OCCNCc1ccc(Cl)cc1Cl was tested, and the “% Inhibition” value was 6%. With Cc1ccc(S(=O)(=O)Nc2cccc(-c3csc(C)n3)c2)cc1 the “% Inhibition” value was 10%. CC1CC(Nc2ncnc3cc(Br)ccc23)CCN1C (centres undefined) was tested, and the “% Inhibition” value was 95%. With c1ccc(-c2cn[nH]c2N2CCNCC2)cc1 the “% Inhibition” value was -16%. COc1cccc(S(=O)(=O)N2CCC(OCCOc3ccccc3)CC2)c1 was tested, and the “% Inhibition” value was 7%. For Brc1cc(Br)c2nc(-c3ccc(C4CCCCC4)cc3)ccc2c1, the “% Inhibition” value was 12%. In the case of Cn1cc(CCCNc2ccc(F)cn2)cn1, the “% Inhibition” value is reported as 9%. CCN1CCN(c2cccc(NC(=O)c3cc(F)cc4c(=O)c5cc(F)ccc5[nH]c34)c2)CC1 was tested, and the “% Inhibition” value was 96%. Cc1nccc(O[C@H]2CCCN(C(=O)CN3CCN(c4ccccc4)C3=O)C2)n1 was tested, and the “% Inhibition” value was 9%. For CC12CN(S(=O)(=O)c3ccc4c(c3)OCCO4)C3(C(=O)OCc4ccccc4)CC1CCC23C (centres undefined), the “% Inhibition” value was 64%. For O=C(Nc1ccncc1)c1nc(N2CCCC2)ncc1Br, the “% Inhibition” value was -9%. C[C@@H]1CN(c2ccc(N)cn2)C[C@H](C)O1 was tested, and the “% Inhibition” value was -12%. Cc1ccc(-n2nc(C)cc2NC(=O)CN2CCCN(c3ccc(C(F)(F)F)cn3)CC2)cc1 was tested, and the “% Inhibition” value was 9%. For CC1CCC2(CC1)N=C(c1ccccc1)C(=O)N2CC(=O)N[C@H]1CCc2ccccc21 (some centres undefined), the “% Inhibition” value was -4%. With COc1cccc(N2CCN(C(=O)c3cn4cc(-c5ccc(Cl)cc5)ccc4n3)CC2)c1 the “% Inhibition” value was 2%. CC(C)Cc1nsc(N2CCOC3CCN(C)CC32)n1 (centres undefined) was tested, and the “% Inhibition” value was 11%. For Nc1c(-c2ccccc2)nsc1C(=O)NCC1CC1, the “% Inhibition” value was 9%. In the case of COc1cc(OC)cc(C2(O)CCN(C(=O)CCc3ccccc3F)CC2)c1, the “% Inhibition” value is reported as -20%. In the case of Cc1ccc(S(=O)(=O)c2c(NS(=O)(=O)c3ccc(F)cc3)n(CCc3ccccc3)c3nc4ccccc4nc23)cc1, the “% Inhibition” value is reported as 103%. Oc1nc(-c2cccc(C(F)(F)F)c2)sc1-c1ccccc1 was tested, and the “% Inhibition” value was 2%. In the case of Cc1cc(C)n(S(=O)(=O)c2ccc3c(c2)OCCO3)n1, the “% Inhibition” value is reported as 7%. For Cc1cccc(OC(=O)O[C@H]2c3nccnc3C(=O)N2c2ccc(Cl)cn2)c1, the “% Inhibition” value was 16%. For Clc1ccc(COc2ccc(Cl)cc2CNCCCn2ccnc2)c(Cl)c1, the “% Inhibition” value was 100%. For Cc1ccc(CN(C)C2CCCCC2)o1, the “% Inhibition” value was -12%. In the case of Cc1ccc(O)c(CNCC2(c3ccccc3Cl)CCOCC2)n1, the “% Inhibition” value is reported as 98%. For Cc1nc(CC(=O)Nc2cc(C3CC3)nn2-c2ccccc2)cs1, the “% Inhibition” value was 8%. With Cc1ccc(Nc2ccc(N3CCNCC3)nn2)nc1 the “% Inhibition” value was 58%. CCN1CCN(CC(=O)N2N=C(c3ccc(C)c(C)c3)C[C@H]2c2cccn2C)CC1 was tested, and the “% Inhibition” value was 2%. For CCN1C(=O)CCN(C(=O)c2ccnn2C)CC12CCOCC2, the “% Inhibition” value was 3%. For O=C(CCc1ccc(Cl)c(C(F)(F)F)c1)N1CC[C@H](N2CCc3ccccc3C2)C1, the “% Inhibition” value was 45%. With Cc1c(C(=O)N2CC[C@H](CC(C)(C)C)C2(C)C)nnn1-c1cnn(C)c1 the “% Inhibition” value was -9%. COc1ccc(-n2ncc(Oc3cccc(C)c3)c(Nc3cccc(C(=O)NCc4ccc(F)cc4)c3)c2=O)cc1 was tested, and the “% Inhibition” value was 30%. With CCc1nn2c(c1-c1ccc(C)cc1)NC(=O)C[C@H]2C(=O)O the “% Inhibition” value was 12%. In the case of Cc1cccc(C(=O)Nc2nc3cc4sc(NC(=O)c5cccc(C)c5)nc4cc3s2)c1, the “% Inhibition” value is reported as -8%. With Cc1ccc(C)c(S(=O)(=O)NCCNc2ccc(Nc3ccncc3)nn2)c1 the “% Inhibition” value was 29%. For CN(Cc1ccc(F)cn1)c1ccn(C)n1, the “% Inhibition” value was 8%. With Oc1cc(CC[C@H]2CCCCN2)cc(-c2cnc3ccccc3n2)c1 the “% Inhibition” value was 80%. With CN(C)c1cccc(C(=O)N2CCN(c3ncc(F)cn3)C(=O)C2)c1 the “% Inhibition” value was 10%. With O=C1CN(S(=O)(=O)c2ccc(C(F)(F)F)cc2)C2(CCCCC2)CN1CC1CC1 the “% Inhibition” value was -14%. In the case of CCOCCC1(CN=C(N)N2CCCCC2)CCCC1, the “% Inhibition” value is reported as 5%. For Cc1ccc(S(=O)(=O)Nc2cc3nc4ccccc4nc3n2CCc2ccccc2)cc1, the “% Inhibition” value was 97%. With Cc1cc(C)n(-c2nc(Nc3ccc(Cl)cc3)nc(Nc3ccc(Cl)cc3)n2)n1 the “% Inhibition” value was 87%. In the case of CC1CCC(N(C)C(=O)c2cc(S(=O)(=O)N3CCCCC3)ccc2N2CCCC2)CC1 (centres undefined), the “% Inhibition” value is reported as -10%. For Cc1ccc(CCNC(=O)c2ccc(-c3nc(CS(=O)(=O)c4ccc(C)cc4)c(C)o3)cc2)cc1, the “% Inhibition” value was -23%. For Cc1ccc2c(c1)N(C(=O)c1c[nH]c(C)cc1=O)CCC2, the “% Inhibition” value was -3%. With COc1cccc(CNCCN2CCOCC2)c1OCc1ccc(Cl)cc1Cl the “% Inhibition” value was 11%. For C(=C\c1cc(/C=C/c2ccccc2)n2nnnc2n1)/c1ccccc1, the “% Inhibition” value was 5%. For CO/N=C(\Nc1cc(C)ccc1C)c1nonc1N, the “% Inhibition” value was 16%. With COc1nc(-c2cccc(C(=O)N3C[C@@H]4CC[C@H](C3)C(=O)N4)c2)ncc1F the “% Inhibition” value was 85%. With O=c1[nH]cnc2c1nc(N1CCCCC1)n2C1OC(CO)C(O)C1O (centres undefined) the “% Inhibition” value was 3%. For CC1CCCCC1OCCN1CCOCC1C(N)=O (centres undefined), the “% Inhibition” value was 7%. With CCn1c(=O)c(N2CCC[C@H](C(=O)NCc3cccc(C)c3)C2)nc2ccccc21 the “% Inhibition” value was 14%. In the case of Cc1ccc([C@@H]2C=C(C(=O)O)Nc3c(C(N)=O)nnn32)cc1, the “% Inhibition” value is reported as -12%. Cc1cc(Br)c2c(c1)C(O)(N1CCCC(C)C1)C(=O)N2 (centres undefined) was tested, and the “% Inhibition” value was 9%. Cc1c(-c2nn(-c3nc(C4CC4)cc(C(F)(F)F)n3)c(-c3cnn(C)c3C)c2Cl)cnn1C was tested, and the “% Inhibition” value was 14%. With CN1CCN(Cc2cc3cc4c(cc3nc2-c2ccc(Cl)cc2)OCO4)CC1=O the “% Inhibition” value was 51%. In the case of O=c1[nH]c2ccccc2nc1-c1cc(Br)ccc1NS(=O)(=O)c1cccc2nsnc12, the “% Inhibition” value is reported as 3%. CN1CCN([C@H]2CCN(c3ccnc4ccc(Cl)cc34)C[C@H]2CCCO)CC1 was tested, and the “% Inhibition” value was 60%. With Brc1cncnc1N1CCC[C@H](c2nnn[nH]2)C1 the “% Inhibition” value was -7%. In the case of Cc1noc([C@H]2CCCN(C(=O)c3cc4c(s3)CCC4)C2)n1, the “% Inhibition” value is reported as -5%. With CN(CC(=O)Nc1ccccc1C(F)(F)F)C1CNC1 the “% Inhibition” value was 8%. In the case of N[C@H]1C[C@H](c2cc(NCCCc3cccnc3)nc(C3CC3)n2)C1, the “% Inhibition” value is reported as 77%. COCc1nsc(N2CCC(c3c(F)cccc3F)CC2)n1 was tested, and the “% Inhibition” value was 7%. For COCc1cc(C(=O)N[C@H](c2ccccc2)C2CCOCC2)no1, the “% Inhibition” value was 8%. For O=C(Nc1cccc(Cl)c1)Nc1cccc(-c2cnc3n2CCC3)c1, the “% Inhibition” value was 75%. Cc1nn(-c2nc3ccccc3[nH]2)c2c1[C@@H](c1cccnc1)CC(=O)N2 was tested, and the “% Inhibition” value was 79%. With Cc1ccc(NC(=O)CN2N=C(C(=O)Nc3ccccc3)CCC2=O)cc1 the “% Inhibition” value was -10%. In the case of Cc1ccc(-c2ccc(=O)n(CCC(=O)N3CCN(C4CCCCC4)CC3)n2)cc1, the “% Inhibition” value is reported as 0%. In the case of COc1ccc2cc3n(c2c1)C[C@](C(=O)NC1CCCCCC1)(c1ccccc1)N(Cc1ccccc1F)C3=O, the “% Inhibition” value is reported as -26%. With CCOc1ccc(CNC(=O)c2sccc2NC(=O)c2cnccn2)cc1 the “% Inhibition” value was -15%. N#Cc1cccc(-c2c[nH]c(CNc3nc4cc(C(F)(F)F)ccc4s3)n2)c1 was tested, and the “% Inhibition” value was 7%. For CS(=O)(=O)n1cnc2cc(F)c(F)cc21, the “% Inhibition” value was -8%. In the case of CCOc1ccc(C(=O)N2CCN(c3nnc4ccccn34)CC2)cc1, the “% Inhibition” value is reported as 8%. O=C(CCc1ccccc1)Nc1ccc(-n2nn[nH]c2=O)cc1 was tested, and the “% Inhibition” value was 15%. In the case of CC(C)(C)OC(=O)N1CCC(c2c(C(=O)Nc3ccc(Cl)cc3Cl)cnn2-c2cccc(F)c2)CC1, the “% Inhibition” value is reported as -3%. For COCc1cc(F)ccc1NC(=O)NC1CCN(c2cc(C)nc(C)n2)CC1, the “% Inhibition” value was 5%. In the case of Cc1[nH]c2ncnc(NC(=O)c3cccc(-n4ccnn4)c3)c2c1C, the “% Inhibition” value is reported as 12%. For CC[C@@H](CO)NC(=O)Nc1ccc(F)cc1, the “% Inhibition” value was 8%. Cc1cc(F)ccc1NC(=O)Cn1nc(C2CC2)c2c(C(F)F)cc(=O)[nH]c21 was tested, and the “% Inhibition” value was 9%. Cc1cc(N2CC(OCc3ccccc3)C2)nc(Nc2cccc(O)c2)n1 was tested, and the “% Inhibition” value was 96%. With Cn1nccc1/C=C1\CC2C3CCc4cc(O)ccc4C3CCC2(C)C1O (centres undefined) the “% Inhibition” value was 47%. In the case of Cc1ccc(N2CCN(S(=O)(=O)c3ccccc3)[C@@H](C)C2=O)cc1F, the “% Inhibition” value is reported as -11%. With CCn1c(=O)c(N2CCC(C(=O)NCCCc3ccccc3)CC2)nc2cccnc21 the “% Inhibition” value was -22%. With O=C(Cn1cccn1)Nc1cccc(S(=O)(=O)N2CCCC2)c1 the “% Inhibition” value was -8%. For O=C(O[C@@H](c1ccccc1)N1C(=O)C(C(F)(F)F)(C(F)(F)F)c2ccccc21)C(C(F)(F)F)C(F)(F)F, the “% Inhibition” value was 12%. In the case of CN(C)c1nc(N)cc(-c2cccc3cccnc23)n1, the “% Inhibition” value is reported as 55%. In the case of COc1cccc(C(=O)c2c[nH]c(C(=O)NCc3cccc(C(F)(F)F)c3)c2)c1, the “% Inhibition” value is reported as 6%. With Cc1cc(NC(=O)Cn2c(=O)n(CCc3ccccc3)c(=O)c3ccccc32)no1 the “% Inhibition” value was 13%. With CC(C)(C)CC(C)(C)NC(=O)c1ccc2nc(N3C(=O)CCC3=O)sc2c1 the “% Inhibition” value was 9%. In the case of CCn1ccnc1C(=O)Nc1ccc(OC)nc1, the “% Inhibition” value is reported as 7%. With COc1ccc(NC(=O)[C@@H]2COCC(=O)N2Cc2ccc(C)cc2)cc1 the “% Inhibition” value was 7%. With c1ccc(-c2cccnc2NCc2cscn2)cc1 the “% Inhibition” value was -3%. Oc1ccc2cc(CN3CCC[C@H](CN4CCCC4)C3)ccc2c1 was tested, and the “% Inhibition” value was 97%. COc1cc(F)c(NCc2csc(C3CC3)n2)cc1OC was tested, and the “% Inhibition” value was -21%. O=C(O)C1CCC(=O)N(C2CC2)C1c1ccccc1 (centres undefined) was tested, and the “% Inhibition” value was 10%. For COc1ccc(C2=NC3(CCN(Cc4ccccc4)CC3)N[C@H](c3cc(Cl)ccc3O)C2)cc1, the “% Inhibition” value was 9%. With COc1ccc(-n2ncc3c(NCCNC(=O)c4ccccc4Cl)nc(C)nc32)cc1 the “% Inhibition” value was -27%.

Source: ChEMBL document CHEMBL4888484, “Replenishing the malaria drug discovery pipeline: Screening and hit evaluation of the MMV Hit Generation Library 1 (HGL1) against asexual blood stage Plasmodium falciparum ,using a nano luciferase reporter read-out” (2022)
